We go through 23 molecules from PubChem BioAssay (Tox21).

Inconclusive results are not listed. Unmarked numbers belong to inactive results. Active and inactive are the calls of the source. Calls follow the shape of the dose curve; as a rule, active = well fitted activation curve with a large enough effect in the signal ratio in the repeat runs (not every such curve was filed as active); inconclusive = weak or mixed curves; inactive = flat fitted curve, though single readings scatter; the % refers to the signal ratio.
% is scaled to controls: 0 for no effect and ±100 for the full control effect.

The test is described as follows: qHTS assay to identify small molecule agonists of H2AX (AID 1224845). As to conditions: CHO-K1 phospho-H2AX Ser139 HTRF, 3 h; series mostly up to 154 µM. In outline: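 Wild-type CHO-K1 cells, plated overnight, exposed 3hr at 37C to 15 concentrations (0.76% DMSO final). Lysed, then HTRF anti-pH2AX (S139) cryptate and anti-H2AX-d2 antibodies, 24 hr room temperature; 665/620 nm emission read.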
For the molecule `O=P(O)(O)OP(=O)(O)O`, the result was inactive.
On to `CC(C)NCC(O)COc1cccc2[nH]ccc12` (stereo not drawn), for which the molecule was called inactive.
The same measure, in the same setting: the entry for `O=C(O)CCSSCCC(=O)O` is “inactive”.
For the molecule `Oc1cn2c(n1)Nc1ccc(Cl)c(Cl)c1C2`, the activation (H2AX phosphorylation) was -0.0397% [at 31.6 µM].
Take `COc1ccc2c(c1)C(=O)N(CCc1ccc(S(=O)(=O)NC(=O)NC3CCCCC3)cc1)C(=O)C2(C)C`: the call was inactive.
Same read-out and setting: the entry for `CN(CCOc1ccc(NS(C)(=O)=O)cc1)CCc1ccc(NS(C)(=O)=O)cc1` is “inactive”.
As for `O=C(NCCc1c[nH]c2ccccc12)c1cccnc1`, the call was inactive.
The same measure, in the same setting: the entry for `CCN1CCc2nc(N)oc2CC1` is “inactive”; for `C=C(C)C(=O)OCc1ccccc1` it is “inactive”.
The same measure, in the same setting: the entry for `CC(C)=O` is “inactive”; for `CCCCCCOc1ccccc1C(N)=O` it is “inactive”.
In the case of `CCOc1cc([N+](=O)[O-])c(OCC)cc1N1CCOCC1`, the result was inactive.
Turning to `CC(C)C(=O)OCc1cccc(OC(=O)[C@@H]2N3C(=O)[C@@H](NC(=O)Cc4ccccc4)[C@H]3SC2(C)C)c1`, the molecule was classed as inactive.
Consider `C=COCCOCCOCCOC=C`, for which the result was inactive.
On to `CCCCNc1ccc(C(=O)OCCN(C)C)cc1`, for which the molecule was called inactive.
Regarding `CCCC/C=C/C=C\C=O`, the molecule was called inactive.
As to `CCCCCCN`, the molecule was classed as inactive.
Same read-out and setting: the entry for `O=C1CCCC(=O)O1` is “inactive”; for `Cc1cc(C(C)(C)C)c(O)c(C)c1CC1=NCCN1` it is “inactive”; for `Nc1nnc(-c2cccc(Cl)c2Cl)c(N)n1` it is “inactive”.
The same measure, in the same setting: the entry for `CCOC(=O)c1ccc(OC(=O)CCCCCN=C(N)N)cc1` is “inactive”.
With `CC1=C(C(=O)O)N2C(=O)[C@@H](NC(=O)[C@H](N)c3ccc(O)cc3)[C@H]2SC1`, the outcome was inactive.
Still for that read-out and setting: the entry for `CC(C)(C)c1cc(CCC(=O)NN)cc(C(C)(C)C)c1O` is “inactive”.
